Data taken from ChEMBL document CHEMBL4888484, “Replenishing the malaria drug discovery pipeline: Screening and hit evaluation of the MMV Hit Generation Library 1 (HGL1) against asexual blood stage Plasmodium falciparum ,using a nano luciferase reporter read-out” (2022).
The campaign covered roughly 4,800 compounds. About 420 (8.8%) showed an effect of 50% or more. The entries come from a sample that favours strong results as a whole.

Test system: Plasmodium falciparum
Experiment: Confirmatory screen in NF54 nanoGlo assay, in single point, at 2uM, 72h
Assay type: functional, Erythrocyte
Details: timepoint 72 hour

| SMILES | % Inhibition |
| --- | --- |
| CN(C)CCN(C)c1ccc(Br)cc1NCc1cncn1C | 16% |
| Cc1ccccc1S(=O)(=O)c1cc2cc(Br)cc(Br)c2nc1N | 0% |
| CN1C2(c3ccccc3)C3C(=O)N(c4ccccc4)C(=O)C3C1(c1ccccc1)C1C(=O)N(c3ccccc3)C(=O)C12 (stereo not given) | 2% |
| Oc1ccccc1-c1cnc(C(F)(F)F)s1 | 94% |
| CCN1CCC(CCNC(=O)c2cc3c(s2)N(CC)CCCC3)CC1 | -7% |
| C[C@]1(CCc2ccc(O)cc2)Nc2ccccc2-c2nc(=O)c(-c3ccc(F)cc3)nn21 | 8% |
| O=c1c2ccccc2nc2cc(-c3ccc(O)cc3)c(-c3ccccc3)nn12 | 53% |
| Clc1cccc(N2CCN(Cc3ccc(OC4CCNCC4)cc3)CC2)c1 | 27% |
| Cc1cc(-c2ccccc2)nc2sc(-c3ccccc3)c([O-])[n+]12 | -2% |
| Cn1nc(C(F)(F)F)cc1B1OC(C)(C)C(C)(C)O1 | 4% |
| CCCNC(=O)C[C@H](C)CC(=O)NCCc1ccc(OC)c(OC)c1 | 4% |
| COc1ccc(-c2noc(Cn3c(=O)c4ccccc4n(CC(=O)Nc4cc(Cl)ccc4C)c3=O)n2)cc1 | -3% |
| Cn1nc(N)c2cc(C(F)(F)F)ccc21 | -2% |
| CC(C)n1nccc1NC(=O)c1c[nH]c2ccc(F)cc2c1=O | -1% |
| Cc1nnc(Cn2ncnc2-c2ccccc2Cl)o1 | -3% |
| Cc1nccc(NC(=O)C2CCC(F)(F)CC2)c1Cl | -4% |
| Cn1c2ccc(Br)cc2c2cc(NS(=O)(=O)c3ccccc3)ccc21 | 4% |
| COc1cccc(N2C(=O)C[C@]3(CC3(c3ccccc3)c3ccccc3)C2=O)c1 | 39% |
| CNc1nc(NCCc2ccccc2)nc2ccccc12 | 80% |
| O=C(c1cc2ncccn2n1)N1CCc2ccccc2C1 | -3% |
| O=C(Nc1onc2c1CCC2)c1ccc2ccccc2c1 | 45% |
| Cc1ccc(C(=O)OCC(=O)Nc2ccc3c(c2)OCO3)cn1 | -2% |

| SMILES | % Inhibition |
| --- | --- |
| O=S1(=O)NC(c2ccccc2)(c2ccccc2)c2ccccc21 | 1% |
| CN(C(=O)c1ccc(OCC(F)(F)F)nc1)C1(C#N)CCC1 | 2% |
| Cc1ccc([C@@H]2CC(=O)Nc3nc(N4CCN(CCO)CC4)nc(O)c32)cc1 | 2% |
| COc1cccc(CCC(=O)N2CCN3CCC2C3)c1F (stereo not given) | -15% |
| C=CCNC(=O)N1CCC(c2nc(C)ccc2C(=O)N2CCCC2)CC1 | -2% |
| Oc1ccccc1CCN[C@H]1CCc2ccc(F)cc21 | 98% |
| CC1(C)C[C@@H](NC(=O)COc2ccc(CO)cc2)CCO1 | -1% |
| CCCNC(=O)C1=Cc2ccccc2OC=C1 | -9% |
| COCCNC(=O)c1ccc(-n2nc(-c3nnc(C)o3)c(C)c2-c2ccc(OC)cc2)cc1 | 46% |
| Nc1ncnc(NCc2cccnc2OCC(F)F)c1Cl | 7% |
| c1ccc2c[n+](Cc3ccc4ccccc4n3)ccc2c1 | 50% |
| CCN1c2cc(C(=O)NCc3ccncc3)ccc2C(=O)N2CCCC[C@H]21 | -2% |
| COc1cc(N2CCn3c(nc4cc(Cl)ccc43)C2)ccc1NC(=O)c1ccccc1OC | 4% |
| COc1cccc(C(=O)Nc2noc(-c3cccc(OC)c3)c2-c2ccc(Cl)cc2)c1 | -11% |
| Cc1cc(C)n(-c2nc(Nc3ccc(Cl)cc3)nc(Nc3ccc(Cl)cc3)n2)n1 | 82% |
| COCCCn1c(NS(=O)(=O)c2ccc3ccccc3c2)c(S(=O)(=O)c2ccc(C)cc2)c2nc3ccccc3nc21 | 56% |
| Cc1ccc(C(=O)N2CC(C)CC(C)C2)cc1NCc1ncc[nH]1 (stereo not given) | 8% |
| NS(=O)(=O)c1ccc(CCNc2nc(-c3ccccc3)nc3ccccc23)cc1 | -2% |
| CN(Cc1cc(C(F)(F)F)ccc1Cl)[C@H]1CCc2nn(C)c(=O)n2CC1 | -8% |
| Nc1cc2c(cc1C1=Nc3ccccc3C(c3ccccc3)(c3ccccc3)N1)OCO2 | 10% |
| COc1ccc(CNC(=O)c2cc(C(=O)c3ccc(F)cc3)c[nH]2)cc1 | -11% |
| CC(C)(C)c1ccc(NC(=O)c2ccnnc2)c(O)c1 | -8% |

| SMILES | % Inhibition |
| --- | --- |
| COc1ncccc1C(=O)NC[C@H](C)S(N)(=O)=O | 4% |
| Cn1cc(C(C(=O)O[C@@H]2C[C@@H]3CC[C@@]2(C)C3(C)C)c2cn(C)c3ccccc23)c2ccccc21 | 0% |
| CCOc1cc(=O)c(C(=O)N2CCC(C(N)=O)CC2)nn1-c1ccc(F)cc1 | -6% |
| COCCCn1c(NS(=O)(=O)c2ccccc2)c(S(=O)(=O)c2ccc(C)cc2)c2nc3ccccc3nc21 | 61% |
| O=C(C[C@@]1(O)C(=O)N(Cc2ccc(Cl)cc2Cl)c2ccccc21)c1ccccn1 | -10% |
| COCCN1CC2(CCCC2)N(C(=O)COc2ccc(F)cc2)CC1=O | -7% |
| CCOC(=O)c1cnc(N2CCCC2)nc1C1CCN(C(=O)OC(C)(C)C)CC1 | -2% |
| CCOc1ccc([C@@H](Nc2nc(C)cc(C)n2)c2cc(C)sc2NC(=O)c2ccccc2)cc1 | 1% |
| C=CCS(=O)(=O)NC(=O)c1cc(C)c(C)cc1Cl | -2% |
| O=C(Cn1cnc2ccc(Cl)cc2c1=O)NCc1ccc2c(c1)OCO2 | -5% |
| Cn1c2cn(-c3ccc(F)cc3)c(-c3ccccc3)c2c(=O)n1-c1ccccc1 | -1% |
| Cc1ccccc1C(=O)Cc1ncc[nH]1 | 75% |
| O=C(Nc1ccc(C(F)(F)F)cc1)N1CCN(CC(O)C2CCCO2)CC1 (stereo not given) | 4% |
| O=C(Cn1c(Cc2ccc(Cl)cc2)nc2ccccc21)Nc1ccccc1 | 14% |
| Cc1nc[nH]c1CN1CCN(C(=O)CCC(C)C)[C@H]2CS(=O)(=O)C[C@H]21 | 0% |
| CC1(C)Oc2ccc(NC(=O)c3ccco3)cc2NC1=O | -2% |
| O=C([C@H]1CC(=O)N(c2ccc(F)c(Cl)c2)C1)N1CCN(C(c2ccccc2)c2ccccc2)CC1 | -3% |
| COc1ccccc1C1c2[nH]c3ccccc3c2C[C@H]2C(=O)N(CC(O)c3ccccc3)CC(=O)N12 (stereo not given in full) | 33% |
| CCn1cc(C)c(C(=O)O)c1CC(=O)NCc1ccc(F)cc1 | -12% |
| Cc1cc(C(=O)Nc2cc(Br)c(=O)n(C)c2)no1 | -14% |
| Cc1onc(N)c1S(=O)(=O)Nc1ccncc1 | -7% |
